An excerpt weighted towards active compounds, which were near 2.2% of everything screened.
MEKK2mut PB1 HTS: signal of MEK5 binding to mutant human MEKK2 PB1 domain; bead flow cytometry, Alexa488-MEK5 binding to MEKK2 mutant; percent response, % at 10 µM; 0.35% of 290,000 active; AID 1530; in the data active means percent response above about 24%, passing the limit was not always enough
MEKK3 PB1 HTS: raises or lowers MEK5 binding to the human MEKK3 PB1 domain; Q99759; bead-based flow cytometry, Alexa488-MEK5 binding to MEKK3; actives lie on both sides; 0 = blocked by unlabeled MEK5, 100 = vehicle; binding response (% of control), % at 10 µM; 1.4% of 290,000 active;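 active means binding response more than 3 SD above or below the average of its plate-row segment, actives on both sides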;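 further: Alexa488 bead fluorescence after subtracting the streptavidin-only scavenger bead signal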
MEKK2 WT-MEK5: raises or lowers MEK5 binding to wildtype human MEKK2 PB1 domain. 1.1% of 290,000 active. Q9Y2U5. binding response (% of control), % at 10 µM. bead flow cytometry, Alexa488-MEK5 binding to MEKK2 WT; actives lie on both sides; in the data active means binding response below about 67% or above about 130%
VLA-4 inh: inhibition in a human VLA-4 binding assay; P13612; VLA-4 expressing cells, ligand binding flow cytometry; inhibition, % (about 7 µM as worked out from the volumes in the protocol); 0.2% of 330,000 active; AID 2557; in the data active means inhibition above about 50%
Target sequence (P13612 whole entry, looked up): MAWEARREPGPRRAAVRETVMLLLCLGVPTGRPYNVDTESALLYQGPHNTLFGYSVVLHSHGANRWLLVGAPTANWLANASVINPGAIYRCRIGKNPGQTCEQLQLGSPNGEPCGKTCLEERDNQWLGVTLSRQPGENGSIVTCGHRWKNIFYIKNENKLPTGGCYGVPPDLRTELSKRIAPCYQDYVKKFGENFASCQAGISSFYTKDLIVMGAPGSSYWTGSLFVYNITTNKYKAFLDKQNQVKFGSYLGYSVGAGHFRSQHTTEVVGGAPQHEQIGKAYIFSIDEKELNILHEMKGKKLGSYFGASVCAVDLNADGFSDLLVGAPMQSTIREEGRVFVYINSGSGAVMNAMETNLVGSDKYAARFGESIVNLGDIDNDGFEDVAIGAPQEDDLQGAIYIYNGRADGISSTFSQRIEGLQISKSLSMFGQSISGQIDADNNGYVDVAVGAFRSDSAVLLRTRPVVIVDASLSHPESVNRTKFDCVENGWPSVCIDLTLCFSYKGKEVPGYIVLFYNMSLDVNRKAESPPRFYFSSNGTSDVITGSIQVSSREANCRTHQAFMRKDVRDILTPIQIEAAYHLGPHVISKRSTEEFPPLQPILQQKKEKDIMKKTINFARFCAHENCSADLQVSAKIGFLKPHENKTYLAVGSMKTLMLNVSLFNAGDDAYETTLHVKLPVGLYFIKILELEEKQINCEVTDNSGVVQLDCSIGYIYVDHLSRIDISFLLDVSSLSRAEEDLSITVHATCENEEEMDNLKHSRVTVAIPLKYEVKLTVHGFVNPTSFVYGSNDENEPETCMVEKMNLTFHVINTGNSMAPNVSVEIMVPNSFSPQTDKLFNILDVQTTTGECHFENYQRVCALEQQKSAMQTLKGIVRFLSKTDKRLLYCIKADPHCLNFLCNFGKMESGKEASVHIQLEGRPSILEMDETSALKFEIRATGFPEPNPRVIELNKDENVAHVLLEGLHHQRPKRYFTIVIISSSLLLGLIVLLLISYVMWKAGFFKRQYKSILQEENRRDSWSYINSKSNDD
MEKK2wt confirm: raises or lowers MEK5 binding to wildtype human MEKK2, retest; shares compounds with MEKK3 PB1 HTS; bead flow cytometry, Alexa488-MEK5 binding to MEKK2 WT; actives lie on both sides; binding response (% of control), % at 10 µM; 2.4% of 5,900 active; in the data active means binding response below about 16% or above about 210%; inactive means in between
MEKK2mut confirm: signal of MEK5 binding to mutant human MEKK2, retest | shares compounds with MEKK3 PB1 HTS | bead flow cytometry, Alexa488-MEK5 binding to MEKK2 mutant | percent response, % at 10 µM | 2% of 5,900 active | AID 1893; in the data active means percent response mostly above about 71%, no sharp cut-off; inactive means mostly below about 38%;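 further: higher means compound restores mutant binding toward wildtype level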
MEKK3-MEK5 inh: confirmation of inhibitors of MEK5 binding to human MEKK3; AID 1894; 1.8% of 5,900 active; bead flow cytometry, Alexa488-MEK5 binding to MEKK3; hits give low values; shares compounds with MEKK3 PB1 HTS; binding response (% of control), % at 10 µM;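 active means binding response below 72% of control, or above a set upper limit, though filed actives all read lower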
Of the large screens only hits and unclear results are named; the others gave an inactive call (follow-up assays come after a bar, where shown); [ ] = remark or other dose.

CCC(C)N(C(=O)COC(=O)COc1c(C)cc(C)cc1C)C1CCS(=O)(=O)C1 (configuration not stated)	none (no result: MEKK2mut PB1 HTS, MEKK3 PB1 HTS, MEKK2 WT-MEK5)
COc1ccccc1NS(=O)(=O)c1cccc(C(=O)N2CCCCCCC2)c1	none (no result: MEKK2mut PB1 HTS, MEKK3 PB1 HTS, MEKK2 WT-MEK5)
O=C(/C=C/c1ccccc1)N/C(=C/c1ccccc1)C(=O)N1CCCCC1	none
CC(=O)c1ccc(NC(=O)C(C)NCc2ccccc2Cl)cc1 (configuration not stated)	none
CCOC(=O)CC(=O)CSc1nccc(-c2cccnc2)n1	MEKK3 PB1 HTS 43[inhibitor] | MEKK2wt confirm inactive | MEKK2mut confirm inactive | MEKK3-MEK5 inh inactive
On1c(-c2ccccc2Cl)nc2ncccc21	none
CC(=O)Nc1ccc(NC(=S)NC(=O)/C=C/c2ccco2)cc1	MEKK3 PB1 HTS 40[inhibitor], MEKK2 WT-MEK5 16[inhibitor] | MEKK2wt confirm inactive | MEKK2mut confirm inactive | MEKK3-MEK5 inh inactive
CCN(CC)CC(C)(C)COC(=O)c1oc2ccccc2c1C	none
CCC(C)NC(=O)C(=O)NCc1ccncc1 (configuration not stated)	MEKK3 PB1 HTS 81.0[inhibitor] | MEKK2wt confirm inactive | MEKK2mut confirm inactive | MEKK3-MEK5 inh inactive
Cc1ccc(OCC(=O)NC(=S)Nc2cccc(NC(=O)c3ccccc3)c2)cc1	none
c1ccc(-c2cc3c(nn2)CCc2nonc2-3)cc1	MEKK3 PB1 HTS 72.0[inhibitor] | MEKK2wt confirm inactive | MEKK2mut confirm inactive | MEKK3-MEK5 inh inactive
CCOC(=O)c1c(CSc2ccc(CC)cc2)oc2ccc(O)c(CN(C)C)c12	MEKK2mut PB1 HTS 36, MEKK2 WT-MEK5 153 | MEKK2wt confirm inactive | MEKK2mut confirm inactive | MEKK3-MEK5 inh inactive
O=C(COc1cccnc1[N+](=O)[O-])c1ccc(Cl)s1	none
O=c1[nH]c(SCc2nc3ccccc3c(=O)n2-c2ccccc2C(F)(F)F)nc2ccccc12	MEKK3 PB1 HTS 67[inhibitor] | MEKK2wt confirm inactive | MEKK2mut confirm inactive | MEKK3-MEK5 inh inactive
Cc1ccc(C2C(C#N)=C(N)Oc3cc(C)oc(=O)c32)o1 (configuration not stated)	none
Cc1[nH]n(-c2cccc3ccccc23)c(=O)c1/C=N/NC(=O)c1cccc([N+](=O)[O-])c1	MEKK3 PB1 HTS 61[inhibitor] | MEKK2wt confirm inactive | MEKK2mut confirm inactive | MEKK3-MEK5 inh inactive
O=C(/C=C/c1ccccc1)NC(=S)Nc1ccccc1	MEKK3 PB1 HTS 122 | MEKK2wt confirm inactive | MEKK2mut confirm inactive | MEKK3-MEK5 inh inactive
COCCN=c1scc(-c2cc(OC)c(OC)c(OC)c2)n1/N=C/c1c(C)[nH]c2ccccc12	MEKK2mut PB1 HTS 77 (no result: MEKK2 WT-MEK5) | MEKK2wt confirm inactive | MEKK2mut confirm inactive | MEKK3-MEK5 inh inactive
COc1ccc2cc(CO)c3cc(OC)c(OC)cc3c2c1	none (no result: MEKK2mut PB1 HTS, MEKK3 PB1 HTS, MEKK2 WT-MEK5)
CCCCOc1cccc(C(=O)NC(=S)Nc2cccc(NC(=O)c3ccccc3Cl)c2)c1	MEKK3 PB1 HTS 137 | MEKK2wt confirm inactive | MEKK2mut confirm inactive | MEKK3-MEK5 inh inactive
FC(F)(F)c1ccc(N2CCN(c3ncnc4c3nnn4Cc3ccccc3Cl)CC2)cc1	none
O=C(COc1ccccc1)NCC1(N2CCCCC2)CCCCC1	MEKK2 WT-MEK5 147 | MEKK2wt confirm inactive | MEKK2mut confirm inactive | MEKK3-MEK5 inh inactive
COc1cc(CN(C)CC2CCCN(CCc3ccccc3F)C2)cc(Cl)c1OC (configuration not stated)	none
CCOC(=O)C1=C(CC)OC(N)=C(C#N)C1c1ccc(OC)c(C)c1OC (configuration not stated)	MEKK3 PB1 HTS 2.0[inhibitor], MEKK2 WT-MEK5 2.0[inhibitor] | MEKK2wt confirm inactive | MEKK2mut confirm inactive | MEKK3-MEK5 inh inactive
Cc1ccc(-c2nnc(-n3nc(C)cc3C)c3ccccc23)cc1	MEKK3 PB1 HTS 137 | MEKK2wt confirm inactive | MEKK2mut confirm inactive | MEKK3-MEK5 inh inactive
CCNC(=S)N(CCc1c(C)[nH]c2ccc(F)cc12)Cc1cccnc1	MEKK2mut PB1 HTS 35 | MEKK2wt confirm inactive | MEKK2mut confirm inactive | MEKK3-MEK5 inh inactive
O=C(N/N=C/c1ccc(O)cc1)c1cc[n+](Cc2ccccc2)cc1	none
COc1ccc(S(=O)(=O)N2CCC(n3cnc4ccccc43)CC2)cc1	none
Cc1cc(N2CCN(C)CC2)ccc1NC(=O)c1cccc(S(=O)(=O)N2CCc3ccccc3C2)c1	MEKK2 WT-MEK5 195 | MEKK2wt confirm inactive | MEKK2mut confirm inactive | MEKK3-MEK5 inh inactive
CCCC(=O)NC(=S)Nc1cccc(NC(=O)c2ccccc2)c1	none
O=C(O)/C=C/C(=O)Nc1ccc(Cc2ccc(NC(=O)/C=C/C(=O)O)cc2)cc1	none
Cc1ccc(N2C(=O)N(CC(=O)Nc3c(C)cc(C)cc3Cl)C(=O)C2C)cc1 (configuration not stated)	none (no result: MEKK2mut PB1 HTS, MEKK3 PB1 HTS, MEKK2 WT-MEK5)
CC(C)c1ccc(NC(=O)CSc2n[nH]c(=O)n2Cc2ccco2)cc1	none
Cc1ccccc1NC(=O)CN1C(=O)NC2(CCc3ccccc32)C1=O (configuration not stated)	none (no result: MEKK2mut PB1 HTS, MEKK3 PB1 HTS, MEKK2 WT-MEK5)
COc1cccc(N(CC(=O)NC2CCCCC2)C(=O)CCC(=O)Nc2nccs2)c1	none
Cc1oc(-c2ccc(Cl)cc2)cc1C(=O)NC1CCN(Cc2ccccc2)CC1	MEKK2 WT-MEK5 175 | MEKK2wt confirm inactive | MEKK2mut confirm inactive | MEKK3-MEK5 inh inactive
C=CCNc1ncnc2c1ncn2C1OC(CO)C(O)C1O (configuration not stated)	none
COc1cc(/C=N/NC(=O)c2cc3ccccc3cc2O)ccc1OCCN1CCCCC1	MEKK2 WT-MEK5 229 | MEKK2wt confirm 207 | MEKK2mut confirm 82 | MEKK3-MEK5 inh inactive
Cc1nc2c(-c3ccc(F)cc3)cnn2c2c1CCC2	none
CCCC(=O)Nc1c(-c2cccc(OC)c2)c(=O)c2ccccc2n1C	none
CCN(CC)S(=O)(=O)c1ccc(OC)c(NC(=O)c2cc3c(=O)n4ccccc4nc3s2)c1	MEKK3 PB1 HTS 130.0 | MEKK2wt confirm inactive | MEKK2mut confirm inactive | MEKK3-MEK5 inh inactive
NS(=O)(=O)c1ccc(NC(=O)c2c(Cl)cccc2Cl)cc1	none
COc1ccc(-c2nn(-c3ccccc3)cc2CNC[C@H]2O[C@@H](n3cnc4c(N)ncnc43)[C@H](O)[C@@H]2O)cc1	none (no result: MEKK2mut PB1 HTS, MEKK3 PB1 HTS, MEKK2 WT-MEK5)
CCN(CC)CCN(C(=O)c1ccc(C(=O)c2ccccc2)cc1)c1nc2cc3c(cc2s1)OCO3	MEKK2mut PB1 HTS 31.0, MEKK2 WT-MEK5 157.0 | MEKK2wt confirm inactive | MEKK2mut confirm inactive | MEKK3-MEK5 inh inactive
C=CCN=C(C)C1=C(O)C(C)OC1=O (configuration not stated)	MEKK3 PB1 HTS 134 | MEKK2wt confirm inactive | MEKK2mut confirm inactive | MEKK3-MEK5 inh inactive
CCOC(=O)c1cc(S(=O)(=O)Nc2ccc(OC)cc2OC)cn1C	none
CCN(CC(=O)Nc1c(F)cccc1F)C(=O)COc1ccc2c(C)cc(=O)oc2c1	MEKK3 PB1 HTS 41.0[inhibitor], MEKK2 WT-MEK5 44.0[inhibitor] | MEKK2wt confirm inactive | MEKK2mut confirm inactive | MEKK3-MEK5 inh inactive
COc1ccc(S(=O)(=O)N[C@@H](CC(C)C)C(=O)O)cc1	MEKK3 PB1 HTS 80[inhibitor] | MEKK2wt confirm inactive | MEKK2mut confirm inactive | MEKK3-MEK5 inh inactive

Bioassay records (PubChem)
